Test systems include NCI-H23 lung; NCI-H226 lung; NCI-H322M lung; HOP-62 NSCLC; NCI-H460 lung; HOP-92 NSCLC; NCI-H522 lung; A549/ATCC NSCLC; 786-0 renal; COLO 205 colon; DU-145 prostate; K-562 leukemia; MALME-3M melanoma; MDA-MB-231 breast; RXF 393 renal; SF-268 CNS; SF-295 CNS; SF-539 CNS; UACC-257 melanoma; M14 melanoma.
Holding throughout (experiment): NCI-60 one-dose screen, 48 h (100 = growth as untreated, 0 = no growth, -100 = all killed)
Common to all, as to settings: 10 µM unless noted

About 83,000 compounds went through this panel and 20% of them were active in at least one assay; those are over-represented in the sample as a whole.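 Plates (96-well) were seeded with cells, treated with compound at one concentration, and incubated for 48 hours before percent growth was determined.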 A number with no mark means an inactive call. The source made the active and inactive calls. How the source made its calls: active means growth percent below 10; inactive means the rest.

For the molecule `COc1ccc(C/C(C)=C(\c2ccc(Cl)cc2)c2ccc(OCCCN(C)C)cc2)cc1`, the growth in the assay with NCI-H23 lung is 88.1%; in the assay with NCI-H226 lung, 108%; in the assay on NCI-H322M lung, 90.1%; with HOP-62 NSCLC, 92.9%; in the assay on NCI-H460 lung, 56.6%; with HOP-92 NSCLC it was 52.9%. For the same molecule, the growth is 89.1% with NCI-H522 lung; 68.7% in the assay on A549/ATCC NSCLC; 76.1% in the assay on 786-0 renal; -66.7% (active) in the assay on COLO 205 colon; 102% in the assay with DU-145 prostate; -7.99% (active) with K-562 leukemia. In addition, the growth is 80% with MALME-3M melanoma; 83.3% with MDA-MB-231 breast; 72.4% with RXF 393 renal; 88.6% with SF-268 CNS; 105% in the assay on SF-295 CNS; 84.7% with SF-539 CNS. The growth is 91.5% in the assay with UACC-257 melanoma and 48.7% with M14 melanoma.

In the case of `COc1ccc(NC(=O)c2ccc(Nc3ncnc4c3cnn4-c3cccc(F)c3)cc2)cc1`, the growth with NCI-H23 lung was 103%; in the assay with NCI-H226 lung, 103%; with NCI-H322M lung, 103%; in the assay on HOP-62 NSCLC, 101%; with NCI-H460 lung, 102%; with HOP-92 NSCLC it was 96.4%. Besides, the growth in the assay with NCI-H522 lung was 96.9%; with A549/ATCC NSCLC, 101%; with 786-0 renal it was 104%; in the assay with COLO 205 colon it was 109%; in the assay with DU-145 prostate it was 103%; in the assay with K-562 leukemia, 94.8%. Also, the growth was 92.6% in the assay on MALME-3M melanoma; 92% in the assay on MDA-MB-231 breast; 90.2% in the assay with RXF 393 renal; 99.1% in the assay with SF-268 CNS; 98.3% with SF-295 CNS; 96.5% with SF-539 CNS. For the same molecule, the growth in the assay with UACC-257 melanoma was 97.9%; in the assay with M14 melanoma, 98.4%.

As to `Nc1ncccc1O`, the growth in the assay on NCI-H23 lung is 78%; with NCI-H226 lung, 94.1%; with NCI-H322M lung, 98.8%; with HOP-62 NSCLC it was 99.5%; in the assay with NCI-H460 lung, 49.3%; with HOP-92 NSCLC, 105%. Besides, the growth with NCI-H522 lung was 61.4%; in the assay on A549/ATCC NSCLC it was 77.9%; in the assay with 786-0 renal, 111%; in the assay with COLO 205 colon, 92.6%; in the assay on DU-145 prostate, 22.8%; with K-562 leukemia it was 67.6%. Also, the growth with MALME-3M melanoma was 131%; in the assay on MDA-MB-231 breast, 117%; in the assay with RXF 393 renal it was 76.1%; in the assay on SF-268 CNS, 96%; in the assay with SF-295 CNS it was 82.4%; in the assay on SF-539 CNS it was 106%. Also, the growth was 91.3% in the assay on UACC-257 melanoma and 102% in the assay with M14 melanoma.

Regarding `C[C@H]1[C@H](C)CC[C@]2(C(=O)NCCNCCN)CC[C@]3(C)C(=CC[C@@H]4[C@@]5(C)CCC(=O)C(C)(C)[C@@H]5CC[C@]43C)[C@H]12`, the growth was 94.2% in the assay with NCI-H23 lung; 99.3% in the assay with NCI-H226 lung; 85% in the assay with NCI-H322M lung; 81.1% in the assay with HOP-62 NSCLC; -80% (active) in the assay on NCI-H460 lung; 52.9% in the assay on HOP-92 NSCLC. Besides, the growth with NCI-H522 lung was 54.3%; with A549/ATCC NSCLC, 42.4%; in the assay on 786-0 renal it was 80.7%; in the assay on COLO 205 colon, -49.9% (active); with DU-145 prostate, 51.6%; in the assay with K-562 leukemia, -9.33% (active). Also, the growth in the assay with MALME-3M melanoma was 71.3%; in the assay on MDA-MB-231 breast, 52.9%; with RXF 393 renal, 85%; in the assay with SF-268 CNS, 72.6%; with SF-295 CNS, 102%; in the assay with SF-539 CNS it was -28.3% (active). The figures for the growth in the assay on UACC-257 melanoma and with M14 melanoma were 88.7% and 40.9%, respectively.

Take `CCSc1ccnc(N)n1`: the growth with NCI-H23 lung was 120%; in the assay on NCI-H226 lung, 101%; with NCI-H322M lung it was 106%; in the assay with HOP-62 NSCLC, 94%; in the assay on NCI-H460 lung, 113%; with HOP-92 NSCLC, 98%. In addition, the growth in the assay with NCI-H522 lung was 105%; with A549/ATCC NSCLC, 118%; in the assay with 786-0 renal it was 98.3%; with COLO 205 colon it was 125%; in the assay with DU-145 prostate it was 105%; in the assay with K-562 leukemia, 121%. The growth was 86.3% with MALME-3M melanoma; 104% in the assay with MDA-MB-231 breast; 125% in the assay on RXF 393 renal; 93.9% with SF-268 CNS; 105% in the assay with SF-295 CNS; 105% in the assay with SF-539 CNS. The values for the growth in the assay with UACC-257 melanoma and in the assay with M14 melanoma were 102% and 112%, respectively.

`COc1ccc(C/C(C)=C(\c2ccc(Cl)cc2)c2ccc(OCCN3CCCC3)cc2)cc1`: the growth is 85% in the assay on NCI-H23 lung; 98.1% in the assay on NCI-H226 lung; 91.6% in the assay with NCI-H322M lung; 94.6% in the assay with HOP-62 NSCLC; 81.9% in the assay with NCI-H460 lung; 70.5% in the assay on HOP-92 NSCLC. Further, the growth was 90% in the assay with NCI-H522 lung; 79% with A549/ATCC NSCLC; 83.7% with 786-0 renal; 47.8% in the assay on COLO 205 colon; 98.5% with DU-145 prostate; 13% with K-562 leukemia. For the same molecule, the growth in the assay with MALME-3M melanoma is 93.5%; in the assay on MDA-MB-231 breast it was 85.7%; in the assay on RXF 393 renal it was 64.1%; in the assay with SF-268 CNS it was 86.5%; with SF-295 CNS, 99.2%; with SF-539 CNS, 88%. The growth in the assay on UACC-257 melanoma is 93.5%; in the assay with M14 melanoma, 62.9%.

Consider `CN(C)CCn1c(=O)c2ccccc2n2nc3ccccc3c12`, for which the growth was 87.3% with NCI-H23 lung; 84.8% in the assay on NCI-H226 lung; 85% in the assay with NCI-H322M lung; 90.9% in the assay with HOP-62 NSCLC; 70.4% in the assay with NCI-H460 lung; 99.6% in the assay with HOP-92 NSCLC. Moreover, the growth with NCI-H522 lung was 97.4%; in the assay on A549/ATCC NSCLC, 61.2%; with 786-0 renal, 93.9%; in the assay on COLO 205 colon, 57.2%; in the assay on DU-145 prostate, 101%; in the assay with K-562 leukemia, 86.5%. For the same molecule, the growth with MALME-3M melanoma is 92.4%; in the assay with MDA-MB-231 breast, 90.8%; in the assay on RXF 393 renal, 74.3%; in the assay with SF-268 CNS, 98.6%; with SF-295 CNS, 75%; in the assay on SF-539 CNS, 87.9%. Further, the results for the growth with UACC-257 melanoma and in the assay on M14 melanoma were 105% and 92.1%, respectively.

The values above are taken from PubChem BioAssay (NCI).
